In assay [1] the target is Sphingosine kinase 1 (Homo sapiens) (UniProt Q9NYA1). The settings on record: at 1 µM.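 Further: mean SPHK1 inhibition value reported from the GSK PKIS kinase panel screen.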
For assay [2], the target named is T1, Sphingosine kinase 2 (Homo sapiens) (UniProt Q9NRA0).
T1 sequence (whole entry): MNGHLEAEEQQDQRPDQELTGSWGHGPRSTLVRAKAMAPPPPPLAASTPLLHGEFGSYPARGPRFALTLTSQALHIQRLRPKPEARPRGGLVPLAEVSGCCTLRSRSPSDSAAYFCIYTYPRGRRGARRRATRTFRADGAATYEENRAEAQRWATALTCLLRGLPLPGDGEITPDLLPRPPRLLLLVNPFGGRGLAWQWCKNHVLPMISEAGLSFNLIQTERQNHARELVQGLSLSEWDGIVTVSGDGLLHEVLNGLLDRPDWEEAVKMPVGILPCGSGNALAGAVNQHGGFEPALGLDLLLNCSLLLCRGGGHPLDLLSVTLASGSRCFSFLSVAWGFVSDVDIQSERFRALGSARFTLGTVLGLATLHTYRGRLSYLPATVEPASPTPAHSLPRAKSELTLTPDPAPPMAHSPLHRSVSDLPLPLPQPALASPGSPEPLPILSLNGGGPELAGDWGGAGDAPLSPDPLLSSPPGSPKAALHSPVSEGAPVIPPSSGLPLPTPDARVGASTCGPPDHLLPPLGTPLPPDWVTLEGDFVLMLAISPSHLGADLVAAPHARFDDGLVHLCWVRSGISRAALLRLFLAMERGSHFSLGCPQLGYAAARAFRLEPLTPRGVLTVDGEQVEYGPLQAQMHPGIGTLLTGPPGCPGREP
The settings on record: at 0.1 µM.

The target in assay [3] is T1, Sphingosine kinase 2 (Homo sapiens). The settings on record: at 1 µM.
In assay [4] the target is Casein kinase II subunit alpha (Homo sapiens) (UniProt P68400). The settings on record: at 0.1 µM.
The target is the same in assay [5]. The settings on record: at 1 µM.
For assay [6], the target named is T2, Inhibitor of nuclear factor kappa-B kinase subunit alpha (Homo sapiens) (UniProt O15111).
T2 sequence (whole entry): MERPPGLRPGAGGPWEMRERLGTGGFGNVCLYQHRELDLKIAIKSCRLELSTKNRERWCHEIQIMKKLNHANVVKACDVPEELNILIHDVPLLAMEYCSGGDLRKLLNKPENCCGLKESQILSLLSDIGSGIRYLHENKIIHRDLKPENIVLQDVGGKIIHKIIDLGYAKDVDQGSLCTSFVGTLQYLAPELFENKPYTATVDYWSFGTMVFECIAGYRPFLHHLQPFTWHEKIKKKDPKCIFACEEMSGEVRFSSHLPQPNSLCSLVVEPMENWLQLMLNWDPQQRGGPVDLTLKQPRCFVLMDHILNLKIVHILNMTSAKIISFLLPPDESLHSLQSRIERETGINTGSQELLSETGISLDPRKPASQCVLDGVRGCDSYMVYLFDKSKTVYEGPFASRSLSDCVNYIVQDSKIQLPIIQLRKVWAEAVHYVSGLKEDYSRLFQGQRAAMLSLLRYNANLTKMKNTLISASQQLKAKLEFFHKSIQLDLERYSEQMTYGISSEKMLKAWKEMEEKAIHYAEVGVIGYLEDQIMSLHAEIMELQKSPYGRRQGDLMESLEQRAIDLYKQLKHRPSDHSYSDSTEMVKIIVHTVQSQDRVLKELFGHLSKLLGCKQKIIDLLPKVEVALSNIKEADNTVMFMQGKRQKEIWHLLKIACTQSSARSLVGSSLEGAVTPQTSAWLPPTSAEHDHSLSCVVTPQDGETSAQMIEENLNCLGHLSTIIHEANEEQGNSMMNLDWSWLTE
The settings on record: at 0.1 µM.

The target of assay [7] is T2, Inhibitor of nuclear factor kappa-B kinase subunit alpha (Homo sapiens). The settings on record: at 1 µM.
The target of assay [8] is T3, Inhibitor of nuclear factor kappa-B kinase subunit beta (Homo sapiens) (UniProt O14920).
T3 sequence (whole entry): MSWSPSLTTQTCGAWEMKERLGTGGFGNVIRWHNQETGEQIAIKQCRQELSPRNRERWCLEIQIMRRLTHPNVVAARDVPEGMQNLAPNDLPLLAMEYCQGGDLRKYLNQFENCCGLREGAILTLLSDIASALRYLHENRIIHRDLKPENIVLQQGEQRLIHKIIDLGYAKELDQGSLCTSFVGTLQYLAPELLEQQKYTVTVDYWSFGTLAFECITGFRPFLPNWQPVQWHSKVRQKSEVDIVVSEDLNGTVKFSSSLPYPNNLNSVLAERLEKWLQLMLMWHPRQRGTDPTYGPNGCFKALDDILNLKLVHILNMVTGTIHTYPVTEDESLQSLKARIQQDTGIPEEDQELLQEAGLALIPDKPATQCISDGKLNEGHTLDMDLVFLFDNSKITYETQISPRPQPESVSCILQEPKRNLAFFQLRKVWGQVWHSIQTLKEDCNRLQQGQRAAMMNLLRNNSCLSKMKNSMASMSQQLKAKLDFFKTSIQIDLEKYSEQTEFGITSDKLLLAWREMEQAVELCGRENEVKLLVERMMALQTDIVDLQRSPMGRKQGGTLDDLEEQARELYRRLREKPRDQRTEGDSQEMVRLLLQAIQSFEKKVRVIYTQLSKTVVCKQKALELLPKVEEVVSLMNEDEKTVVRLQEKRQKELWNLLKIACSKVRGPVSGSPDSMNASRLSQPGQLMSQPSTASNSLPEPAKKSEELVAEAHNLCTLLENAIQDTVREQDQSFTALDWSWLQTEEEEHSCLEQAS
The settings on record: at 0.1 µM.

In assay [9] the target is T3, Inhibitor of nuclear factor kappa-B kinase subunit beta (Homo sapiens). The settings on record: at 1 µM.
Assay [10] has as its target T4, Inhibitor of nuclear factor kappa-B kinase subunit epsilon (Homo sapiens) (UniProt Q14164).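 Further: mean inhibition of IKKε reported, from the GSK PKIS dataset.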
T4 sequence (whole entry): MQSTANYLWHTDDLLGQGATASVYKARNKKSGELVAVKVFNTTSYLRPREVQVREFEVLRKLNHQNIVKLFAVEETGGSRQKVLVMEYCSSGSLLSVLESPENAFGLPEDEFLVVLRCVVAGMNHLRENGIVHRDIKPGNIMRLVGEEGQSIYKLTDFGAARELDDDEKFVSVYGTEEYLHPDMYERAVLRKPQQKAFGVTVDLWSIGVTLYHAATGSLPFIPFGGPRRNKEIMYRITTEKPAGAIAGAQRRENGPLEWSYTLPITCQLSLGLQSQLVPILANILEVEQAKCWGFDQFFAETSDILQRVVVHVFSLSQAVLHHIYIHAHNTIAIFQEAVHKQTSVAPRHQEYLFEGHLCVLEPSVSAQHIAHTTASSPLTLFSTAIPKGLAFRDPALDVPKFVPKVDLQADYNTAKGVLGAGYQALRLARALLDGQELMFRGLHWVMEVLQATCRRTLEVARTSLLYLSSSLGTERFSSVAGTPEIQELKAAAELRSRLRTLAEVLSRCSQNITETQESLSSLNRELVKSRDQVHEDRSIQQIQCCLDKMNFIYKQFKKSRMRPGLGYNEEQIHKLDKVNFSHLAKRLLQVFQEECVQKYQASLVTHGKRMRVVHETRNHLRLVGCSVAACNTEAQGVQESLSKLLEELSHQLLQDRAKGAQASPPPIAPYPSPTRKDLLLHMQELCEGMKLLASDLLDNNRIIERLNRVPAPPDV
The settings on record: at 0.1 µM.

SMILES strings stand for the structures.

Chain of Sphingosine kinase 1 (Homo sapiens) (Q9NYA1 whole entry): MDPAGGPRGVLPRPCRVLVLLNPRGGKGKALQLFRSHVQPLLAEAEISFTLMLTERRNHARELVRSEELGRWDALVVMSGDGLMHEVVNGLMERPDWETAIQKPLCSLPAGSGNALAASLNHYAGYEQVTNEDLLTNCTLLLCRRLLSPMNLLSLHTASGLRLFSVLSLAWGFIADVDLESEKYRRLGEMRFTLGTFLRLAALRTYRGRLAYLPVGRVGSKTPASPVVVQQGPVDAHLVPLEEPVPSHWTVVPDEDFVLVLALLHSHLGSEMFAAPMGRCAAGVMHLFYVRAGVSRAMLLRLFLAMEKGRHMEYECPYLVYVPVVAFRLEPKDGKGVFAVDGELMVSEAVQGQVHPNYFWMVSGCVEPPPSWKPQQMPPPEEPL
Chain of Casein kinase II subunit alpha (Homo sapiens) (P68400 whole entry, looked up): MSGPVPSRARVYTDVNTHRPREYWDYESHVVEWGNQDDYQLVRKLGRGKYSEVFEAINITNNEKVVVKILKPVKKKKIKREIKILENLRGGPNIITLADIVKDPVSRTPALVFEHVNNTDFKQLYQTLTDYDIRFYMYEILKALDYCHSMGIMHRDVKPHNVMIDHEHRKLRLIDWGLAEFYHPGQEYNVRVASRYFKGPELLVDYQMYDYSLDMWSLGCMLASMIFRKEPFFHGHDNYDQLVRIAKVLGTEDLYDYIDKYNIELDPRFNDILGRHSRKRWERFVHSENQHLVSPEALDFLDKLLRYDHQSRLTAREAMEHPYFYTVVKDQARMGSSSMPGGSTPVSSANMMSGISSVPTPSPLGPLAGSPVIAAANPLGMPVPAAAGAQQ

Consider `COc1cc(C)c(N(C)C(=O)CN(C)C)cc1Nc1nc(Nc2cccc(F)c2C(N)=O)c2cc[nH]c2n1`, for which the inhibition was -0.02% in assay [1]; 0.91% in [2]; -0.35% in [3]; 0.17% in [4]; 4.3% in assay [5]; 3.63% in assay [6]. Moreover, the inhibition was 1.85% in [7], 2.96% in [8], -0.54% in assay [9] and 1.26% in assay [10].
Regarding `COC(=O)Nc1nc2ccc(Sc3ccc(NC(=O)Nc4cc(C(F)(F)F)ccc4F)cc3)cc2[nH]1`, the inhibition is 4.23% in [1]; -0.54% in assay [2]; -0.1% in assay [3]; 2.02% in [4]; 6.92% in assay [5]; 2.75% in [6]. The inhibition was -2% in [7], -0.76% in [8], -1.08% in assay [9] and -0.58% in assay [10].
Take `COc1cc(N2CCN(C(C)C)CC2)ccc1Nc1nc(Nc2ccc(F)cc2C(=O)NC[C@@H](O)CO)c2cc[nH]c2n1`: the inhibition in [1] came to 5.85%; in assay [2], 0.95%; in [3], 0.89%; in assay [4], 4.77%; in assay [5] it was 15.7%; in assay [6] it was 6.97%. The inhibition in assay [7] worked out at 11.1%; in [8], 7.85%; in [9], 9.5%; in assay [10], 8.4%.
`COc1cc2ncn(-c3cc(OCCc4ccccc4)c(C(N)=O)s3)c2cc1OC`: the inhibition is -2.62% in assay [1]; -3.06% in [2]; 0.29% in [3]; 1.36% in [4]; -0.04% in [5]; 6.65% in assay [6]. The inhibition in [7] is 1.12%; in [8], 3.03%; in [9] it was 0.18%; in [10] it was 2.79%.
`Cc1nnc(-c2ccc(C)c(-c3ccc(C(=O)NCc4ccc(Cl)cc4)cc3)c2)o1`: the inhibition is -3.95% in [1]; 0.02% in assay [2]; 0.44% in assay [3]; 2.9% in assay [4]; 5.39% in assay [5]; 8.21% in assay [6]. The inhibition in [7] turned out to be 5.98%; in assay [8], 6.95%; in assay [9], 4.95%; in assay [10] it was 5.66%.
As for `O=C(Nc1n[nH]c2cc(-c3ccccc3)ccc12)C1CC1`, the inhibition in [1] was 0.1%; in assay [2] it was -1.1%; in assay [3] it was -0.92%; in assay [4] it was 1.99%; in [5], 6.38%; in assay [6] it was 2.61%. Besides, the inhibition was determined as 7.25% in assay [7], 5.63% in assay [8], 3.54% in assay [9] and 4.3% in [10].
On to `O=C1Nc2ccccc2/C1=C/Nc1ccc(-n2cncn2)cc1`, for which the inhibition in assay [1] was -4.72%; in assay [2], -0.36%; in [3], 1.3%; in assay [4], 7.12%; in assay [5], 12.8%; in assay [6] it was 11.8%. Further, the inhibition in assay [7] was found to be 2.05%; in [8], 9.35%; in assay [9] it was 11.4%; in [10] it was 7.57%.
`CS(=O)(=O)CCNCc1cc(-c2cc3c(Nc4ccc(OCc5cccc(F)c5)c(Cl)c4)ncnc3s2)cs1`: the inhibition was 3.45% in [1]; -0.27% in [2]; 0.36% in assay [3]; 2.87% in assay [5]; 10.9% in [6]; 9.95% in assay [7]. The inhibition in assay [8] amounted to 7.54%; in assay [9] it was 6.76%; in assay [10], 6.48%.

As usually defined, the inhibition is the relative decrease from the control value, in per cent.

The values are drawn from ChEMBL document CHEMBL1961873, “Compounds: GSK PKIS; Assays: Nanosyn kinase panel” (2012).
